# Bioassay records deposited in PubChem BioAssay by National Center for Advancing Translational Sciences (NCATS).
# Sampled rows, rich in hits. Any-hit rate of the full collection: about 1.7%.
# GLP-1R agonist = qHTS of GLP-1 Receptor Agonists. Glucagon-like peptide 1 receptor (Homo sapiens), P43220. HEK293 GLP-1R CRE-luciferase, luminescence, 4-6 h; cells express a hypersensitive GLP-1R form. Potency, µM (highest dose often 45.6 µM), usual class: activators. 380,000 compounds, 0.007% hits. AID 624172, 2012
# Target sequence (P43220 whole entry, looked up): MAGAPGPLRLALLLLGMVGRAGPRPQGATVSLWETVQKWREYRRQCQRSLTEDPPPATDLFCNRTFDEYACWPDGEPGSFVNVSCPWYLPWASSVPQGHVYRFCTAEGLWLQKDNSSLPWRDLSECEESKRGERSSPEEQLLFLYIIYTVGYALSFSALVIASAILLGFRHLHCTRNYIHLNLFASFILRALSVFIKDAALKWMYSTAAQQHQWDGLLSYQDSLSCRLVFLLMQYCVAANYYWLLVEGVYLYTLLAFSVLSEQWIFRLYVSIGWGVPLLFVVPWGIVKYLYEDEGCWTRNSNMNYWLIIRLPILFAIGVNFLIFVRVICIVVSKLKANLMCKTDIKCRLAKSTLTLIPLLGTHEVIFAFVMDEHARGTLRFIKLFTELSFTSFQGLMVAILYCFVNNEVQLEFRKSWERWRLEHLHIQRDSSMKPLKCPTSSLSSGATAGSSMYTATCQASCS
# GLP-1R inv ag = qHTS of GLP-1 Receptor Inverse Agonists (Inhibition Mode) | Glucagon-like peptide 1 receptor (Homo sapiens), P43220 | 410,000 compounds, 1.6% hits | HEK293 GLP-1R CRE-luciferase, luminescence, 24 h; GLP-1R form is constitutively active | Potency, µM (highest dose often 38.3 µM), hits mostly inhibitors; also: nearly all actives have a fitted effect of over 55% in size
#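 HEK293 cells stably co-expressing a cAMP-responsive luciferase reporter and constitutively active GLP-1R were seeded, incubated 12 h, then exposed to compounds for 24 h at 37 C. Luminescence was read 12 min after detection reagent; inverse agonists lower signal.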
# GLP1R cytotox = qHTS of GLP-1 Receptor Inverse Agonists: Cytotox Screen; Potency, µM (top dose mostly 38.3 µM), hits mostly inhibitors; AID 624418, 2012; 410,000 compounds, 0.13% hits; HEK293 cAMP-luciferase reporter cells, luminescence, 24 h;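 also: loss of luciferase light is scored as toxicity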
#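 Seeding density was 200 cells/uL; after overnight-length (12 h) culture, 23 nL compounds went on for 24 h at 37 °C. Readout used a luciferase detection reagent, luminescence taken after 12 min at room temperature.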
# Hits are given with their value; . = inactive; ? = inconclusive; / = not tested or not shown; [ ] = remark or other dose. Calls follow the shape of the dose curve; as a rule, active = well fitted curve in the direction sought with a large enough effect; inconclusive = small, poorly fitted or top-dose-only effect, or another doubt; inactive = no such curve, though single readings can be large; an effect the other way counts as inactive or inconclusive.
SMILES,GLP-1R agonist,GLP-1R inv ag,GLP1R cytotox
COc1ccc(N(Cc2ccccc2)S(=O)(=O)c2cccc(C(=O)Nc3ncccc3C)c2)cc1,.,?,.
O=C(NNc1cc(Cl)ccc1Cl)C1CCC1,.,3.16µM,.
Cc1occc1-c1nnc(SCC(=O)Nc2ccccc2)n1C,.,.,.
COc1cccc(/C=C2\SC(=S)N(CCCC(=O)N3CCCCC3)C2=O)c1,.,?,.
O=C(Cc1ccccc1)NNC(=O)Nc1cccc(Cl)c1,.,?,.
CC1CCCC(NC(=O)c2cccc(S(=O)(=O)N3CCN(c4ccccc4)CC3)c2)C1C (stereo not given),.,.,.
Cc1ccc(-c2nc3cccc(C)n3c2Nc2ccc3c(c2)OCO3)o1,/,?,.
CCN(CC)C(=O)CSc1nc2ccccc2c(=O)n1CC1CCCCC1,.,5.62µM,.
COc1ccccc1NC(=O)CSc1nnc2c3ccccc3n(C(C)C)c2n1,/,?,.
CCCc1c(OCCCOc2ccc(OCC(=O)O)cc2)ccc(C(C)=O)c1O,.,.,.
CC1CCCC(C)N1CCCNC(=O)Cn1ncc2c3ccccc3n(C)c2c1=O (stereo not given),.,?,.
N#CCSc1nnc(COc2cccc3ccccc23)n1-c1ccccc1,.,.,.
Cc1ccc(Cc2nc3ccccc3nc2SCC(=O)NCc2ccc(F)cc2)cc1,.,.,.
O=C(O)c1cccc(COc2ccc3c(c2)CCC3)c1,.,?,.
O=C(c1ccc(Cl)cc1)C1CCN(CC(=O)N2CCCCC2)CC1,.,?,?
CC1C/C(=N\NC(N)=S)c2cc(Cl)ccc2S1 (stereo not given),.,?,2.2µM
C=CCc1cc(OC)ccc1OCCOCCN1CCc2ccccc2C1,.,10µM,.
COCCNc1nc(NCc2ccccc2OC)c2sccc2n1,.,?,.
CS(=O)(=O)Cc1ccc(C(=O)N2CCCC2c2cccs2)cc1 (stereo not given),.,.,.
COC(=O)c1ccc(/C=C2/SC(=S)N(CCCC(=O)Nc3ccc(O)cc3)C2=O)cc1,.,7.9µM,?
O=C(NC(=S)NC1CCCCC1)c1ccccc1,.,?,?
COc1ccc(Br)cc1/C(C)=N/NC1=NCCN1,.,.,.
CCC(C)(C)n1nnnc1CN1CCN(C(c2ccccc2)c2ccccc2)CC1,.,10µM,.
COCc1c(C(=O)N2CCN(Cc3ccc(C#N)cc3)CC2)oc2ccccc12,.,.,.
Cc1ccc(S(=O)(=O)Nc2ccc(NC(=O)Nc3ccc(F)cc3F)cc2)cc1,.,5.62µM,.
SMILES,GLP-1R agonist,GLP-1R inv ag,GLP1R cytotox
COc1ccccc1N1CCN(C(=O)NC23CC4CC(CC(C4)C2)C3)CC1,.,?,.
COc1ccc(-c2c(C)nc3c(-c4ccsc4)cnn3c2N)cc1,.,.,.
Cc1ccc(S(=O)(=O)N(C)c2cc(S(=O)(=O)N3CCOCC3)c(C)cc2C)cc1,.,.,.
COc1cc(NC(=O)Cn2c(=O)n(-c3ccccc3)c(=O)c3c4c(sc32)CCCC4)cc(OC)c1,.,.,.
Cn1cc(CN2CCC(O)CC2)c(-c2ccc(Oc3ccccc3)cc2)n1,.,?,.
COc1cccc(NC(=O)CN(C)C(=O)c2ccc(Cl)c(S(=O)(=O)N3CCCCCC3)c2)c1,.,8.9µM,.
CCCC(=O)OC(C(=O)Nc1cc(C(F)(F)F)ccc1Cl)c1ccccc1 (stereo not given),.,?,.
Cc1cccc(CN2CCC(C(=O)Nc3cccc(-c4cccc(F)c4)c3)CC2)n1,.,10µM,?
COc1ccc(C)cc1NC(=O)CSc1nc(=O)n(Cc2ccco2)c2c1CCC2,/,.,.
COC(=O)CNC(c1ccccc1Cl)c1cc(Br)ccc1NS(=O)(=O)c1ccc(C)cc1 (stereo not given),.,3.5µM,.
Cc1cc(CC(C)C)n(-c2nc3ccccc3c(=O)n2OCC(=O)N(C)C)n1,.,.,.
COC(=O)c1cccc(C23CC4(C2)[C@H](CN(C)[C@@H]4c2ccccc2)C3c2ccc(C(F)(F)F)cc2)c1 (stereo not given in full),.,.,.
O=C(c1ccccc1Cl)N1CCN(Cc2ccc3c(c2)OCO3)CC1,.,?,.
O=C(COc1ccccc1[N+](=O)[O-])N1CCC(c2nc3ccccc3o2)CC1,/,.,.
Cc1cncn1CCc1nc2c3ccccc3nc(SCC(=O)Nc3ccccc3F)n2n1,/,.,.
COc1ccc(/C=C2\SC(=S)N(CCCC(=O)N3CCCCC3CCO)C2=O)cc1 (stereo not given),.,10µM,?
O=C(/C=C/c1ccccc1[N+](=O)[O-])OCC(=O)N1CCN(c2ccccc2)CC1,.,.,.
COc1ccccc1C(=O)Nc1ccc2c(c1)nc(CCNC(=O)c1ccccc1)n2C,.,?,10µM
COC(=O)c1c(C(=O)OC)c2c(-c3ccccc3)cc3cccc1n32,.,8.9µM,.
CC1CCCCN1C(=O)C1CCN(c2nc(-c3ccccc3)nc3c2CCC3)CC1 (stereo not given),.,8.91µM,?
Cc1ccccc1C(=O)Nc1ccnn1C1CCN(Cc2cccnc2)CC1,.,.,.
COc1cccc2c1C(=N)c1c(O)c3c(c(O)c1C2=O)CC(O)(C(C)=O)CC3OC1CC(N)C(O)C(C)O1 (stereo not given),.,?,?
CCOC(=O)c1ccccc1NS(=O)(=O)c1c(-c2ccc(C)cc2)csc1C(=O)OC,/,?,.
C/C(=N\NC(=S)NC1CCCCC1)c1ccccc1,.,5.6µM,?
CNC(=O)c1ccc2c(c1)N=C(C)c1cc(C)ccc1S2,.,?,.
SMILES,GLP-1R agonist,GLP-1R inv ag,GLP1R cytotox
Cn1cc(CN2CCC(CO)CC2)c(-c2ccc(Oc3ccccc3)cc2)n1,.,10µM,.
Cc1cccc(NCc2ccccc2OCc2ccccc2F)c1,.,10µM,.
CN1CCN(C(=O)CCCN2C(=O)/C(=C/c3cccc(Br)c3)SC2=S)CC1,.,10µM,?
O=c1c2ccccc2n2c(-c3ccc(Cl)cc3)nnc2n1CCc1ccccc1,/,.,.
O=c1c2cnn(-c3ccccc3)c2nc(-c2cccs2)n1-c1ccc(Cl)cc1,.,.,.
CC1CCc2c(sc3nc(C4CC4)nc(N4CCN(C(=O)c5ccco5)CC4)c23)C1 (stereo not given),.,5.6µM,?
Cc1ccccc1C(=O)Nc1nc2c(s1)CC(C(C)(C)C)CC2 (stereo not given),/,?,.
CC(C)n1cc(CN2CCC(Oc3ccc(C(=O)N4CCCCC4)cc3)CC2)cn1,.,.,.
O=C1NC(=O)C2(CCC(C3CCCCC3)CC2)N1 (stereo not given),.,.,.
